High-throughput results as filed in PubChem BioAssay.
Rows were chosen to be rich in hits. Some 7.3% of all compounds tested hit in one or more screens of this group.
FLuc modulator: counter-screen for miR-21 project: firefly luciferase inhibitors or activators | Potency, µM (titrated, usually from 57.5 µM), inactives show at the highest dose activity change, negative = inhibition, actives largely listed as inhibitors | purified FLuc, Km substrates, luminescence inhibition | P08659 | AID 588342 | 6.9% of 360,000 active;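 also: plate controls were vehicle for no effect and reference inhibitor for full effect; nearly all actives have a fitted effect of over 55% in size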
Target sequence (P08659 whole entry, looked up): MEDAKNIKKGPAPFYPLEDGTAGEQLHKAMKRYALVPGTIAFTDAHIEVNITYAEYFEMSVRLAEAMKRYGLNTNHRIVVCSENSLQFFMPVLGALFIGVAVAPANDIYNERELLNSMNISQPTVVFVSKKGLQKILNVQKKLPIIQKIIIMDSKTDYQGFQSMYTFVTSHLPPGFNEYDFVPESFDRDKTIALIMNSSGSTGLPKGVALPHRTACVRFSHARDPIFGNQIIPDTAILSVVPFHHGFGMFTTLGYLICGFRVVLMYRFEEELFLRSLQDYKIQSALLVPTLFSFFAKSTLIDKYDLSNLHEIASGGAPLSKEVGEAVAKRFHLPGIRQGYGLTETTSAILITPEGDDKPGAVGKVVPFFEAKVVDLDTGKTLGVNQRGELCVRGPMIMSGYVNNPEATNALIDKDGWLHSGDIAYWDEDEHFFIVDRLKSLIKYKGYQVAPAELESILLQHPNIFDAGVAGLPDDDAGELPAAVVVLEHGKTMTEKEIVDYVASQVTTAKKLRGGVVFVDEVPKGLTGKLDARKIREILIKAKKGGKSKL
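Purified P. pyralis luciferase, 10 nM final, with Km-level 10 uM D-luciferin and 10 uM ATP in 50 mM Tris acetate pH 7.5, 10 mM Mg acetate, 0.01% Tween-20, 0.05% BSA; 6-point qHTS titration about 60 µM downward; luminescence read.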
SMN2 splice enh: SMN2 splice variant enhancement; HEK293 SMN2-luciferase splicing reporter, luminescence, 30-36 h; Potency, µM (top dose mostly 46.1 µM), without a hit: at the top dose activity change, positive = activation, hits mostly activators; 2.8% of 210,000 active; also: % of control where 0% means no effect; nearly all actives have a fitted effect of over 55% in size
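HEK293 cells carry an SMN2 minigene-luciferase reporter in which exon 7 inclusion puts luciferase in frame. Cells were seeded at 2000 cells/well, attached for 10-12 hours, then exposed to compounds for 30-36 hours at 37C before ONE-Glo luminescence.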
NPC1 prom act: activators of NPC1 promoter; AID 485313; Huh7 NPC1 promoter luciferase reporter, 24 h; Potency, µM (series often up to 9.22 µM), inactives show at the highest dose activation, usual class: activators; 2.4% of 320,000 active; also: % of control where 0% means no effect; nearly all actives have a fitted effect of over 60% in size
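Stable NPC1-promoter luciferase Huh7 line; cpd (DMSO) 24 h, 37 °C, 5% CO2; Amplite luciferase reagent 10 min RT; luminescence readout. qHTS format.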
KinaseGlo FLuc: blocks Kinase-Glo luciferase, a counter-screen artifact; Kinase-Glo luciferase, ATP luminescence, 8 min; Potency, µM (highest dose often 38.3 µM), without a hit: at the top dose activity change, negative = inhibition, most hits filed as inhibitors; 0.28% of 200,000 active; AID 1379; also: % is scaled to controls: 0 for no effect and ±100 for the full control effect; nearly all actives have a fitted effect of over 60% in size
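Substrate mix (final 50 mM imidazole pH 7.2, 50 mM KCl, 7 mM MgCl2, 10 uM ATP, 0.01% Tween 20, 0.05% BSA) plus pin-tool compound, then Kinase-Glo detection mix; 8 min ambient, luminescence read.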
Rab9 promoter act: activators of Rab9 promoter. Huh7 Rab9 promoter-luciferase reporter, luminescence, 24 h. 2.8% of 320,000 active. Potency, µM (series often up to 9.22 µM), inactives show top-dose activation, negative = inhibition, usual class: activators; also: % of control where 0% means no effect; nearly all actives have a fitted effect of over 60% in size
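Luciferase signal after 10 min detection reagent at ambient indicates Rab9 promoter upregulation; stably transfected Huh7 cells were treated 24 h with compound in DMSO at 37 °C, 5% CO2.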
The depositor's hits bear a star; ? = inconclusive; . = not tested or not shown; [ ] = remark or other dose. Calls follow the shape of the dose curve; as a rule, active = well fitted curve in the direction sought with a large enough effect; inconclusive = small, poorly fitted or top-dose-only effect, or another doubt; inactive = no such curve, though single readings can be large; an effect the other way counts as inactive or inconclusive. Potency is read from the fitted curve at half-maximal effect.

SMILES | FLuc modulator | SMN2 splice enh | NPC1 prom act | KinaseGlo FLuc | Rab9 promoter act
O=P(O)(O)O[C@@H]1O[C@H](CO)[C@@H](O)[C@H](O)[C@@H]1O | . | -2%[9.22 µM] | . | -3%[7.66 µM] | .
Cc1csc(SCC(=O)Nc2sccc2C(N)=O)n1 | ? | 13µM* | ? | -15% | ?
Cc1ccc2cc(/C=N/NC(=O)c3ccc(F)cc3)c(Cl)nc2c1 | -2% | -22% | -3% | 2% | 0%
c1cncc(-c2noc(-c3ccco3)n2)c1 | ? | -1% | 3.2µM* | -25% | 4µM*
O=C(Nc1ccc2c(c1)OCCO2)c1cccc(S(=O)(=O)N2CCOCC2)c1 | ? | ? | ? | 2% | 4.5µM*
Cc1ccc(-c2cn(-c3ccc(Cl)cc3)c(S(=O)(=O)CC(=O)Nc3ccccc3)n2)cc1 | ? | 3.2µM* | . | . | .
Cc1cccc(NC(=O)c2cc(-c3cc(Cl)ccc3O)n[nH]2)c1 | ? | . | 2.2µM* | . | ?
COc1ccccc1N1CCN(/N=C/c2ccc(OC)c(OC)c2OC)CC1 | -2% | 6% | 0% | 3% | 1%
O=C(O)c1ccc(N/N=C/c2ccc(OC(=O)c3cccc(Cl)c3)cc2)cc1 | 19µM* | . | ? | . | ?
COc1ccc(C2CC(c3ccc(OC)cc3O)=NN2C(=O)c2ccccc2)cc1 (configuration not stated) | 4% | . | -4% | . | 5%
Cc1ccc(-c2nnc(SCc3ccccc3)o2)cc1 | 4.8µM* | . | . | . | .
COc1ccc(-c2cc(C(=O)Oc3cccc(C)c3)c3cc(C)ccc3n2)cc1 | 0% | -25% | . | . | .
CCCN(Cc1cccs1)C(=O)Nc1cc(C)cc(C)c1 | -11% | . | . | . | .
O=c1cc(-c2cccc(O)c2)oc2ccc(O)cc12 | . | 14µM* | . | -14% | .
O=C(Nc1cccc(-c2ccc3nncn3n2)c1)C(F)(F)F | 2% | . | 1% | . | -1%
Cc1c(NC(=O)c2cccs2)cccc1C(=O)O | 15µM* | 10% | ? | 1% | ?
C=CCn1c(SCC(=O)O)nnc1-c1ccc(C(C)(C)C)cc1 | 17µM* | -2% | -4% | 1% | 5%
C=CCn1c(COc2ccc(OC)cc2)nc2ccccc21 | 17µM* | . | ? | . | ?
CCC(C)NC(=O)c1cc(-c2cccc(OC)c2)on1 (configuration not stated) | 13µM* | 11µM* | . | . | .
COc1ccc(CCn2nc(C)c([N+](=O)[O-])c2C)cc1 | 12µM* | . | 3.2µM* | . | 3.2µM*
CCN1CCOC(=O)C1CC(=O)Nc1ccc(Br)cc1 (configuration not stated) | 0% | 4% | . | . | .
CC(C)(C)c1ccc(OCc2ccc(C(=O)NCc3cccnc3)o2)cc1 | 17µM* | ? | 2.8µM* | -1% | 1.3µM*
COc1ccc(NS(=O)(=O)c2ccc(NC(=O)c3ccccn3)cc2)cc1 | -2% | . | -5% | . | -12%
O=c1c2ccccc2nc2c3ccccc3cnn12 | ? | ? | ? | -8% | 2.2µM*
CCOc1ccc(/C=C/C(=O)Nc2cccc(C(C)=O)c2)cc1 | 1.2µM* | ? | ? | -1% | ?
SMILES | FLuc modulator | SMN2 splice enh | NPC1 prom act | KinaseGlo FLuc | Rab9 promoter act
Cc1ccc(NC(=O)CSc2nc3c(c(=O)[nH]2)CN(Cc2ccccc2)CC3)cc1Cl | -12% | . | . | . | .
O=C(CNc1cccc(F)c1)N1CCc2ccccc2C1 | 13µM* | . | 3.2µM* | . | 4.5µM*
Cc1ccc(C)c(NC(=O)c2cnn3ccccc23)c1 | ? | -5% | 2% | 1% | 7%
Cc1ccccc1/C=C/c1nc2ccccc2c(=O)[nH]1 | 2.1µM* | . | ? | . | 1.4µM*
COc1cc(OC)cc(C(=O)Nc2ccc(-c3nc4ccccc4s3)c(C)c2)c1 | -8% | . | . | . | .
COC(=O)c1sc(NC(=O)c2cc3c(s2)CCCC3)nc1C | 2.4µM* | 4.5µM* | 28% | -4% | 4%[1.84 µM]
COc1ccc(/C=N/NC(=O)c2ccc3c(c2)OCCO3)cc1[N+](=O)[O-] | 1% | -6% | 8% | 0% | -1%
COc1ccc(-c2csc(N)n2)cc1 | 15µM* | 14µM* | ? | -3% | ?
COc1ccc(-c2cc(N3C(=O)Nc4ccccc4N3O)n[nH]2)cc1 | 11µM* | ? | -1% | 4% | 9%
CC(C)c1ccc(NC(=O)CSc2ncccc2C(=O)Oc2cccc([N+](=O)[O-])c2)cc1 | ? | 10µM* | 4µM* | -2% | 4.5µM*
COc1cc(/C=C(\C#N)c2nc3ccccc3[nH]2)cc(Br)c1OCc1ccccc1 | -9% | -42% | -2% | 0% | -8%
Cc1cc(C)cc(Oc2nc3c(c(=O)n(C)c(=O)n3C)n2Cc2ccc(F)cc2)c1 | -2% | -10% | . | . | .
Cn1c(C(=O)Nc2ccccc2)cc2sccc21 | 13µM* | ? | ? | -8% | ?
Cc1ccc(CSc2ncn(-c3ccccc3)n2)cc1 | ? | -23% | 13% | 5% | 10%
CCOC(=O)c1cnc2c(C(=O)OCC)cnn2c1N | ? | . | ? | . | 4µM*
CC(=O)N1CCCC1c1nc2ccccc2n1Cc1ccccc1Cl (configuration not stated) | -2% | . | . | . | .
COc1cccc(/C=C2\CCC(C3CCCC3)C2=O)c1OC (configuration not stated) | 1.1µM* | . | 2.8µM* | . | 4µM*
S=C(Nc1ccc2nsnc2c1)NC1CCCCC1 | 21µM* | ? | 20% | 1% | 19%
Cc1[nH]nc(Nc2ccccc2)c1[N+](=O)[O-] | ? | -8% | 18% | -1% | 13%
CCn1c(C)nc2cc(C(=O)N/N=C/c3ccc(OC)c(O)c3)ccc21 | ? | -17% | 3% | -1% | -3%
